Consider 32 molecules from the supplement of paper PMC12632987.

B1: GBRAPL2_0_7217 (protein)
chain: MEELIEKAKELSVEEAAELFVEEVKRLVESGKATDEELMELVEKAAEVLEEKMKESKDEEDEDIALEAADRIREILAEKDPRLAAYAYSEIGAGIMEASS
B2: GBRAPL2_0_7238 (protein)
chain: AEELLKKLLEASVEEAIAAIKEAAEKAVKEIEKDPEAGLKAAEELAEVFAEVIIERKNEEVIKAVEEAADRIVAAAAKVDPNAAAYIASIIGSALYEYES
B3: GBRAPL2_0_7220 (protein)
chain: MEEFVKEMLELSIKEAAEAAVKYIKELVESGKYSLEEIEEAVEKIAEVLGEKLKKEKKEEAEDIAMEAADEIRKILSEKDPNLAAYAYSEIGAEIMEAWS
B4: GBRAPL2_0_7208 (protein)
chain: YKERIEEAKKLSPEEAYKALKELVKEIAEDKSISAEEREEILEEIIELAYEIYKKEKTEEAEKAFDEIVDLAVKAAAKVDPNLAAYIASFGGSLIMEAES
B5: GBRAPL2_0_7223 (protein)
chain: MEKLKEEMLKLSIEEASKKAVETVKEMVESGKYSLEEIEEKIEAMAEVLGELLKKEKKEEAEEIAIKAADEIRKILEKKDPNLAAFAYSEIGAEIMEARE
B6: GBRAPL2_0_7218 (protein)
chain: MEELVEKARKLSVEEAAELFVEKVRELVESGKATDEELEALVEAAAEVLEEKIKKNKNEKDLDIAAEAADRIREILAKKDPRLAAFADSEIGAGIMEAAS
B7: GBRAPL2_0_7226 (protein)
chain: MEETLEKIKKLSIKEAAEYVVEKVEELVKSGKYSLEEIEEIVSALADELGEKLKKENKEEGLDYAAEAADRIREILSKLDPNLAAFAYSEIGSEIMEAES
B8: GBRAPL2_0_7239 (protein)
chain: MEELLKELLSLSLEEAKKKIKEKTEEAVKLIRKDPEKGLKYAEELVEVFAEVVVERKNEELEEVVDEATDRLVEEAAKIDPNEAAYLAAIRGSAIAEVEL
B9: GBRAPL2_0_7221 (protein)
chain: MEKLVEEMKKLSVEEAAERFVKEIKEAVESGKYSLDEIAELIEAMAKVLGELLKKNKKEEDFDIAMKAADEVRKILEKVDPNLAAYAYSEIGAEIMEAEE
B10: GBRAPL2_0_7210 (protein)
chain: MEKILEEAKKLSVEEAAEYAVETVEELVKSGSLSPEELAELAKELLKVLIEKVKENGKEEDVEIADETIDRVREILRPVDPRLAAYVATEGYSELLELEE
B11: GBRAPL2_0_7232 (protein)
chain: MEEKIEELKKLSVEEAAKYFVETVKEAVESGKYSLEEIAELIEKMAEVLGEKLKEVKKEEAIDIAAKAADEVRKILSKLDPNLAAYAASEIGAEIMEAWS
B12: GBRAPL2_0_7212 (protein)
chain: MEEILEEISKLSIEEAAEKAIKLVKELVESKSLSTEELFELAKKLLEIIVEKVKEENKEESLEIARETADEIYEILKKVDPKEAAYVYTEIMEKILELEE
B13: GBRAPL2_0_7214 (protein)
chain: MEEFLEELKKLSIEEAAKKAVEKVREMAESGKYSLEEIEEFVEKMAEVLGEKIKKEKKEESLDIAAEAADEIRKILEKVDPRLAAYADSEIGAEIMEAEE
B14: GBRAPL2_0_7211 (protein)
chain: MEEILEKAKKLSVEEAAKYAVETVKSLVESGSLSPEELAELATKLLKVLIEKVKKDGKEESVEIAVETADKIREILKPVDPNLAADVDTEALSEILELEE
B15: GBRAPL2_0_7207 (protein)
chain: YEKEIEKAKTLTPEEAFKALKKLVKKLAKDKSVSKEELEALLEAILDLAYEIMAKEKTEEAEKAFDEIAEEATKAAAKRDPNLAAYIASYAGSLLMEYES
B16: GBRAPL2_0_7237 (protein)
chain: MEELLEKLLSLSLEEAKKEIKKLADEVIELLRKDPEKGKEAAEELAEVFSEYLEKTKNEELEEVIDEAIDKIVEEMSKIDPREAAYIDSIFGSAIMEVEG
B17: GBRAPL2_0_7233 (protein)
chain: MEEIVEELKKLSVEEAAEYFVKKVKEMVESGKYSLEEIEELIEKLAEVLGEKLKKNKKEEDLDIAAEAADKVREILLKRDPNLAAFAASEIGAEIMEAWS
B18: GBRAPL2_0_7240 (protein)
chain: MEALKAELLALSLEEAIARIEALTDEAVALIRADPEAGLAAAEELVEVLAEVVVERKDERLEEAVEAATDRLAAVVAEVDPREAAYLRAIMGSAIAEVES
B19: GBRAPL2_0_7219 (protein)
chain: MEEKVEEMKKLSIKEAAEAAVKLIKEMVESGKYSLEEIAEAVEKLAEVLGEKLKKEKKEEAEDIALEAARKIREILAKRDPNLAAYAYSEIGAEIMEASS
B20: GBRAPL2_0_7230 (protein)
chain: IEERVEEMSKLSIEEAAAYAVEKVREMAESGEYSLEEIEEFVEKAAEVLGKKLKEEKKEEGLDIAAEAAREIREILSKVDPRLAALAESEIGAAIMEAEL
B21: GBRAPL2_0_7213 (protein)
chain: MEEFLKELKSLSIEEAAEKFVKKIEEMAKSGKYSLEEIEEIVEEMAKVLGEKVKKEKKEESLDIAAEAADKVREILEKIDPNLAAYAYSEIGAEIMEAAE
B22: GBRAPL2_0_7215 (protein)
chain: MEELVEEAKKLSVEEAAELFVKRVEELVESGKATREELEALVEAAAKVLGEKIKKNKNEEDLDIAAEAADRIREILAKVDPELAAYADSEIGAEIMEAFS
B23: GBRAPL2_0_7228 (protein)
chain: IEEEIEKISKLSIEEAAKAAVELVKEMAESGKYSLEEIEEFVEKAAEVLEKKIKEEKKEESLDIAAETADEVRKILEKIDPNLAAYAASEIGSGIMEAIS
B24: GBRAPL2_0_7209 (protein)
chain: YKERIEEAKKLSPEEAFKALKKLVKELAEDDSVSLEELEEILEAILELAYEIYKKEKTEEAEKAFDEIVDLATEAAAKRDPRLAAYIATFGGSLIMEAEL
B25: GBRAPL2_0_7229 (protein)
chain: IEEEIEEMKKLSIEEAAKRAVELVKEMAESGKYSLEEIAEFVEKAAEVLGEKLKEEKKEEGLDIAAEAADEIRKILSKIDPNLAAYAASEIGSEIMEVIS
B26: GBRAPL2_0_7216 (protein)
chain: MEELVEEARKLSIEEAAKLFVEKVKELVESGKATDEELMELVEAGAKVLGEKLKKEKKEEGLDIAMKAADEIREILEKKDPNLAAYAYSEIGAEIMEAAS
B27: GBRAPL2_0_7236 (protein)
chain: MEELLKRLLSLSLEEAKKEIKELAEKAIKLIKKDPEKGIKYAEELAKVFAEYLEKTKNEELAEVIDEAIDKIVEEVAKVDPNAAAAIASEIGSALYEVES
B28: GBRAPL2_0_7234 (protein)
chain: KEELLKELLSLSLEEAKKAIKELAEEVIKLIKEDPEKGIEKAIELAEVFAEYLIERKDEELAKVIDEAIDKIVKEVEKVDPNAAAEIASEIGSAIYEVES
B29: GBRAPL2_0_7224 (protein)
chain: MEEWIEKLKKLSIEEAAALVVEKIKELVESGKYSLEEIAEIVEKLARVLGEKLKEENKEEGLDLAAKAADEIRKILEKVDPNLAAFADSEIGSEIMEASS
B30: GBRAPL2_0_7225 (protein)
chain: MEEELEKLKKLSIEEAAKYVVEKVKELVESGKYSLEEIADIVEKLARVLGEKLKEENKEEGLDLAAKAADEIRKILSKLDPNLAAYADSEIGAEIMEASS
B31: GBRAPL2_0_7227 (protein)
chain: IEEKIKEMSKLSIEEAAKKAVELVKEMAESGKYSLEEIEEFVEAAAEVLGKKIKEEKKEEGLDIADEAARKIREILSKVDPRLAAYAASEIGAAIMEAIS
B32: GBRAPL2_0_7222 (protein)
chain: MEELKEEMLKLSIEEASEKAVKTIKEAVESGKYSLEEIAELIEEMAEVIGELLKKEKKEESVDIAIEAADKIREILEKVDPNLAAYAYSEIGAEIMEAEE

GABARAPL2, P60520, sequence (P60520 whole entry, the tested form may be a part): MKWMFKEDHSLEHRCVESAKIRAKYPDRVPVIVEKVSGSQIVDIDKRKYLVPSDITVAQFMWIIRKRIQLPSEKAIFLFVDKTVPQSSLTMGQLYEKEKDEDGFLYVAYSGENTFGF

The experiment concerns the target GABARAPL2, P60520. The experiment can be described thus: median log2 fold change of GCK-ALFA target abundance (FLAG IP / Myc IP barcode read proportion) (log2 ratio); each designed protein is fused to an ALFA-tag nanobody in HEK293 cells to bring the named protein to FLAG-tagged glucokinase (GCK); Myc marks an untargeted standard; higher = target protein stabilised (more abundant). Conditions: target protein: 3xFLAG-MCP-GCK-ALFA reporter; HEK293 landing pad (RPLP). In outline: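 Binders fused to an ALFA nanobody were recombined as a library into HEK293 landing-pad cells, which were induced with 2 μg mL^−1 doxycycline and then transfected to express a FLAG-tagged target and a Myc-tagged standard. After 48 h, circular RNA barcodes recovered by anti-FLAG and anti-Myc immunoprecipitation of lysates were reverse transcribed, amplified and sequenced. Each binder's target abundance is the median log2 ratio of FLAG to Myc barcode read proportions, from barcodes present at ≥10^−7 in both replicates, binders carrying ≥3 barcodes per replicate, a 10^−6 pseudocount and pooled replicates.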
On to B1, for which the “median log2 fold change” value was -0.0345.
Turning to B2, the “median log2 fold change” value amounted to 0.0105.
B3: the “median log2 fold change” value is -0.0156.
As for B4, the “median log2 fold change” value was determined as 0.152.
As for B5, the figure is 0.33.
The result for B6 reads 0.21; that for B7, 0.24.
Take B8: the “median log2 fold change” value was 0.0745.
B9: the “median log2 fold change” value was 0.0252.
Consider B10, for which the “median log2 fold change” value was -0.00179.
As for B11, the “median log2 fold change” value is 0.0832.
Take B12: the “median log2 fold change” value amounted to 0.328.
For the molecule B13, the “median log2 fold change” value was 0.0795.
Consider B14, for which the “median log2 fold change” value was 0.109.
Consider B15, for which the “median log2 fold change” value was -0.0647.
The result for B16 reads -0.0207; that for B17, 0.0153.
As for B18, the figure is 0.0165; as for B19, 0.00483.
The result for B20 reads 0.138.
For the molecule B21, the “median log2 fold change” value is -0.118.
Consider B22, for which the “median log2 fold change” value was 0.0633.
As for B23, the figure is 0.048.
As for B24, the figure is -0.227; as for B25, -0.0242; as for B26, 0.169.
As for B27, the figure is 0.224; as for B28, 0.244.
Turning to B29, the “median log2 fold change” value is 0.136.
As for B30, the figure is -0.0692; as for B31, 0.213; as for B32, 0.133.
